Test results as given in PubChem BioAssay (NCI).
The panel holds about 83,000 compounds, 20% with a hit somewhere; the sample as a whole holds those more often.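 For each line, cells grew in 96-well plates with the test compound present at a single concentration for 48 hours.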 Unmarked numbers belong to inactive results. Activity calls are given as the source filed them. The calls were made as follows: active = growth percent below 10; inactive = the rest.

Each compound was assayed on SK-MEL-2 melanoma (assay: NCI-60 one-dose screen, 48 h (100 = growth as untreated, 0 = no growth, -100 = all killed)). Details: 10 µM unless noted.

SMILES | growth
CCOC(=O)c1sc(/N=C2\NC(=O)/C(=C/c3ccc(N4CCN(C)CC4)cc3)S2)nc1C | 98%
Cc1cc(C)c2nc(Nc3nc(C)c(C)c(=O)[nH]3)nc(C)c2c1 | -25.6% (active)
CCOC(=O)C1=C(C)n2nc(CC#N)c(C#N)c2NC1c1ccc(Cl)cc1 (configuration not stated) | 105%
COc1ccc2oc(=O)cc(-c3nc4ccc(N)cc4[nH]3)c2c1 | 89.5%
CCOC(=O)NCCc1nc2c([nH]1)c(=O)n(C)c(=O)n2C | 101%
NC(=O)C(O)(c1ccccc1)c1ccccc1 | 105%
O=C1Nc2ccc(Cl)cc2/C1=N/c1nc(-c2ccc(F)cc2)cs1 | 39.9%
Cc1nnc(/N=C2\NC(=O)/C(=C/c3ccsc3)S2)s1 | 95.5%
N#Cc1ccc(C2C3=C(CCCC3=O)OC3=C2C(=O)c2ccccc2C3=O)cc1 (configuration not stated) | 43.7%
COCCOCCOCc1n(Cc2ccc3ccccc3c2)c2ccccc2[n+]1Cc1ccc2ccccc2c1 | -18.8% (active)
CC1(C)CC[C@]2(c3nnc(-c4ccncc4)o3)CC[C@]3(C)C(=CC[C@@H]4[C@@]5(C)CCC(=O)C(C)(C)[C@@H]5CC[C@]43C)[C@@H]2C1 | 96%
O=c1[nH]c(-c2cccc(F)c2)cc2cc(F)ccc12 | 67.4%
Cc1ccccc1NC(=O)c1sc2nc(C)c(C(C)O)cc2c1N (configuration not stated) | 34.4%
O=C1NN(c2ccccc2)C(c2ccc(Cl)cc2)N2CCC[C@H]12 (some centres not stated) | 107%
COc1ccc(Nc2cc(NC(=O)CNc3cc(OC)c(Cl)c(OC)c3Cl)ncn2)cc1 | 84.8%
O=C(Nc1nc(-c2ccccc2Cl)cs1)c1cc(-c2ccc(Br)cc2)nc2ccccc12 | 26.6%
Cn1cc(-c2ccc3c(c2)ncn3-c2ccc(CC(=O)Nc3cc(C(C)(C)C)on3)cc2)cn1 | 23.4%
CCOC(=O)CC[C@H](NC(=O)c1ccc(NC)c2ccccc12)C(=O)OCC | 106%
CCO/C=N/S(=O)(=O)c1cc2c(cc1Cl)NC=NS2(=O)=O | 105%

SMILES | growth
C#Cc1ccccc1NC(=O)c1sc2nc3c(cc2c1N)CCCCC3 | 101%
COc1ccc(NC(=O)Nc2ccc(Nc3nc(C)cc(Nc4ccc(C)cc4)n3)cc2)cc1 | -61.9% (active)
C[C@]12CC[C@@H]3c4ccc(O)cc4CC[C@H]3[C@@H]1C[C@H](O)C2 | 82.4%
O=CN1N=C(c2ccc(Cl)cc2)CC1c1cccc(Nc2ccnc3cc(C(F)(F)F)ccc23)c1 (configuration not stated) | 58%
O=[N+]([O-])c1ccc(N=Nc2c(O)c(N=Nc3cc([N+](=O)[O-])cc([N+](=O)[O-])c3O)cc(N=Nc3cc(S(=O)(=O)O)cc4cc(S(=O)(=O)O)cc(O)c34)c2O)cc1 | 100%
CCOCc1nc2ccccc2c(=O)[nH]1 | 113%
Nc1n[nH]c2cccc(C#Cc3cccc(NC(=O)c4cc(N5CCOCC5)cc(C(F)(F)F)c4)c3)c12 | 0.377% (active)
COc1ccc2[nH]c(=O)c(/C=C/C(=O)c3ccccc3OC)cc2c1 | -2.52% (active)
N#Cc1c(-c2ccc(F)cc2)nc(N/N=C/c2cccc(O)c2)nc1N1CCOCC1 | 85.9%
COc1ccc2[nH]c3nc4cnccc4cc3c2c1 | 110%
COc1cc2c(cc1OC)C(Sc1ccc(Cl)cc1)c1c(nc(N)c(C#N)c1N)O2 (configuration not stated) | -21.1% (active)
C=C1C(=O)O[C@H]2[C@H]1CCC(/C=N/c1ncc(Br)cc1N)=C\CC[C@@]1(C)O[C@@H]21 | 46.6%
CCCCC1=c2c([nH]c3ccc(OC)cc23)=NC2C=CC=NC12 (configuration not stated) | 110%
COc1ccc(-c2nc(C#N)c(NCC(c3ccc(Cl)cc3)N3CCCCC3)o2)cc1 (configuration not stated) | 109%
CCC[S@@](=O)c1ccc2nc(NC(=O)OC)[nH]c2c1 | 95.1%
CCSc1nc(Cl)c(C#N)c(-c2ccc(F)cc2)n1 | 102%
Cc1cccc(C)c1NC(=O)CN(CC(C)C)CC(O)COc1ccccc1 (configuration not stated) | 93.8%
CCOC(=O)c1ccc(Nc2ncnc3ccc(NC(=O)c4ccccc4)cc23)cc1 | 86.6%
